Reference: PubChem BioAssay AID1159580 (chemical genetic matrix, 2015)
Where “and” joins values, the source holds several entries; their conditions need not be identical. Equal values may be shown once. About 2,000 (36%) of roughly 5,500 compounds were called active. Roughly 18% stayed inconclusive and do not appear here. Cut-off read from the data, not from the text of the source: active = normalized growth mostly below about 0.91 (no sharp cut-off); inconclusive = no clear call, values can overlap the other calls; inactive = mostly above about 0.92. Some of the results follow.

Assay: chemical genetic growth profiling, strain panel (AID 1159580);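 note: tested at 20 µM; growth read once vehicle control cultures reached saturation at 30 °C; 1 = growth at the plate median or of vehicle wells; lower values mean less growth of the strain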
Conditions: S. cerevisiae deletion strains, growth OD

Measured: normalized growth

O=C(O)c1ccccc1-c1c2cc(Br)c(=O)cc-2oc2[c]([Hg])c(O)c(Br)cc12
active: locus YAL013W, strain DEP1, stronger effect = lower value 0.0843 | locus YBR021W, strain FUR4, stronger effect = lower value 0.61 | locus YBR279W, strain paf1, stronger effect = lower value 0.594 | locus YDL035C, strain GPR1, stronger effect = lower value 0.453 | locus YDL134C, strain PPH21, stronger effect = lower value 0.102 | locus YDL185W, strain tfp1, stronger effect = lower value 0.622 | locus YDL192W, strain arf1, stronger effect = lower value 0.0635 | locus YDR137W, strain rgp1, stronger effect = lower value 1.2 [resistant] | locus YDR150W, strain NUM1, stronger effect = lower value 0.732 | locus YDR162C, strain NBP2, stronger effect = lower value 0.736 | locus YDR318W, strain mcm21, stronger effect = lower value 0.07 | locus YDR388W, stronger effect = lower value 0.0603 | locus YDR502C, strain sam2, stronger effect = lower value 0.814 | locus YER110C, stronger effect = lower value 0.655 | locus YER167W, strain BCK2, stronger effect = lower value 0.0686 | locus YGL078C, strain dbp3, stronger effect = lower value 0.0613 | locus YGL086W, strain mad1, stronger effect = lower value 0.0593 | locus YGL248W, strain PDE1, stronger effect = lower value 0.0521 | locus YGR078C, strain PAC10, stronger effect = lower value 0.369 | locus YGR135W, strain pre9, stronger effect = lower value 0.0708 | locus YGR229C, strain SMI1, stronger effect = lower value 0.106 | locus YGR252W, strain gcn5, stronger effect = lower value 0.178 | locus YHR013C, strain ard1, stronger effect = lower value 0.121 | locus YHR030C, strain SLT2, stronger effect = lower value 0.146 and 0.163 | locus YHR079C, strain IRE1 (second series), stronger effect = lower value 0.884 | locus YHR079C, strain IRE1, stronger effect = lower value 0.406 | locus YHR094C, strain hxt1, stronger effect = lower value 0.0904 | locus YHR200W, strain rpn10, stronger effect = lower value 0.0659 | locus YIL066C, strain RNR3, stronger effect = lower value 0.0637 | locus YIL073C, strain SPO22, stronger effect = lower value 0.127 | locus YIL125W, strain kgd1, stronger effect = lower value 0.0621 | locus YJL168C, strain set2, stronger effect = lower value 0.0944 | locus YJR066W, strain TOR1, stronger effect = lower value 0.439
0.834 (inactive) and 0.144 (active): locus YJL095W, strain BCK1, stronger effect = lower value
inactive: locus YAL021C, strain ccr4, stronger effect = lower value 1.01 | locus YAL026C, strain drs2, stronger effect = lower value 1.04 | locus YAL030W, strain snc1, stronger effect = lower value 1.03 | locus YBL061C, strain skt5, stronger effect = lower value 1.04 | locus YBR009C, strain hhf1, stronger effect = lower value 1.03 | locus YBR023C, strain chs3, stronger effect = lower value 1.04 | locus YBR171W, strain sec66, stronger effect = lower value 1.06 | locus YBR229C, strain ROT2, stronger effect = lower value 0.972 | locus YBR231C, strain swc5, stronger effect = lower value 1.04 | locus YCL011C, strain gbp2, stronger effect = lower value 1.05 | locus YCL016C, strain dcc1, stronger effect = lower value 1.06 | locus YCL029C, strain bik1, stronger effect = lower value 0.996 | locus YCR088W, strain abp1, stronger effect = lower value 1.03 | locus YDL005C, strain med2, stronger effect = lower value 1.02 | locus YDL040C, strain nat1, stronger effect = lower value 1.05 | locus YDL074C, strain BRE1, stronger effect = lower value 0.866 | locus YDL101C, strain DUN1, stronger effect = lower value 0.936 | locus YDR001C, strain nth1, stronger effect = lower value 1.04 | locus YDR069C, strain doa4, stronger effect = lower value 1.02 | locus YDR101C, strain arx1, stronger effect = lower value 1.01 | locus YDR159W, strain sac3, stronger effect = lower value 1.05 | locus YDR195W, strain ref2 0.982 | locus YDR297W, strain sur2, stronger effect = lower value 1.04 | locus YDR334W, strain swr1, stronger effect = lower value 1.03 | locus YDR335W, strain msn5, stronger effect = lower value 1.03 | locus YDR392W, strain spt3, stronger effect = lower value 0.796 | locus YEL003W, strain gim4, stronger effect = lower value 1.02 | locus YEL037C, strain rad23, stronger effect = lower value 1.03 | locus YEL061C, strain CIN8 (second series), stronger effect = lower value 1.05 | locus YEL061C, strain CIN8, stronger effect = lower value 0.984 | locus YER015W, strain faa2, stronger effect = lower value 1.04 | locus YER016W, strain bim1, stronger effect = lower value 1.06 | locus YER111C, strain swi4, stronger effect = lower value 1.03 | locus YER155C, strain BEM2 (second series), stronger effect = lower value 1.03 | locus YER155C, strain BEM2, stronger effect = lower value 1.02 | locus YFR010W, strain ubp6, stronger effect = lower value 1.02 | locus YGL167C, strain pmr1, stronger effect = lower value 1.06 | locus YGL173C, strain kem1, stronger effect = lower value 0.973 | locus YGL227W, strain vid30, stronger effect = lower value 1.05 | locus YGL240W, strain doc1, stronger effect = lower value 1 | locus YGL253W, strain hxk2, stronger effect = lower value 1.02 | locus YHR027C, strain rpn1, stronger effect = lower value 1.01 | locus YHR129C, strain ARP1, stronger effect = lower value 0.939 | locus YHR142W, strain chs7, stronger effect = lower value 0.951 | locus YIR030C, strain dcg1, stronger effect = lower value 1 | locus YJL092W, strain hpr5, stronger effect = lower value 1.04 | locus YJL095W, strain BCK1 (second series), stronger effect = lower value 1.03 | locus YJL115W, strain asf1, stronger effect = lower value 1.03 | locus YJL129C, strain trk1, stronger effect = lower value 1.12 | locus YJL134W, strain LCB3, stronger effect = lower value 1.02 | locus YJL154C, strain vps35, stronger effect = lower value 1.04 | locus YJL164C, strain tpk1, stronger effect = lower value 1.01 | locus YJL166W, strain qcr8, stronger effect = lower value 1.02 | locus YJL187C, strain SWE1 (second series), stronger effect = lower value 0.955 | locus YJL187C, strain SWE1, stronger effect = lower value 1.01 | locus YJR043C, strain POL32, stronger effect = lower value 0.868 | locus YJR075W, strain HOC1, stronger effect = lower value 0.946
